A selection: hits, their analogues and other compounds. The true share with any hit is near 11%.
Pf growth 48h – P. falciparum growth inhibition at 48 hours (one generation) | P. falciparum luciferase growth in erythrocytes, 48 h | Potency, µM (series often up to 28.7 µM), for inactives: at the highest dose activity change, negative = inhibition, most hits filed as inhibitors | actives 5.9% (n = 310,000) | AID 504832; note: % is set by controls: 0 for no effect and ±100 for the full control effect
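Compounds are pin-transferred into medium, infected erythrocytes (2% hematocrit, 0.1% parasitemia final) are added, and plates sit one parasite generation at 37 C in 5% CO2. Detection reagent is then added and luminescence measured.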
HCV inhibitor – inhibitors of hepatitis C virus infection | Huh7.5.1 HCVcc-Cre infection, luciferase reporter, 44 h | actives 3.4% (n = 340,000) | AID 651820 | Potency, µM (titrated, usually from 41.8 µM), for the others: at the highest dose activity change, negative = inhibition, usual class: inhibitors; note: % is set by controls: 0 for no effect and ±100 for the full control effect
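Reporter virus HCVcc-Cre (~0.5 moi) infects cells exposed to compound; seeding density 1,000 cells/well with 4 h settling beforehand. Luminescence, 15 sec read, taken 44 h post-infection following a 15 min RT substrate incubation.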
VACV Venus inh – inhibitors of vaccinia virus (Venus reporter); Vaccinia virus Venus reporter expression, fluorescence; Potency, µM (doses to about 36.5 µM), without a hit: top-dose activity change, negative = inhibition, hits mostly inhibitors; actives 0.46% (n = 330,000); AID 720580; calls by dose curve; tested in A549 cells; note: % is set by controls: 0 for no effect and ±100 for the full control effect; nearly all actives have a fitted effect of over 30% in size
Pf growth 96h – inhibits malaria parasite growth, 96 h | P. falciparum luciferase reporter growth, 96 h | actives 6.9% (n = 320,000) | AID 504834 | Potency, µM (series often up to 28.7 µM), inactives show at the top dose activity change, negative = inhibition, hits mostly inhibitors; note: % is set by controls: 0 for no effect and ±100 for the full control effect
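Erythrocytes infected with luciferase-expressing P. falciparum were dispensed at 2% hematocrit and 0.05% parasitemia (final), then incubated with compounds 96 hours at 37 C in 5% CO2. Luminescence after detection reagent addition reported growth.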
Vaccinia mCherry – inhibitors of vaccinia virus infection (mCherry reporter signal); Vaccinia virus mCherry reporter infection, fluorescence; Potency, µM (titrated, usually from 36.5 µM), for inactives: at the top dose activity change, negative = inhibition, most hits filed as inhibitors; actives 0.63% (n = 310,000); AID 720579; calls by dose curve; tested in A549 cells; note: % is set by controls: 0 for no effect and ±100 for the full control effect; nearly all actives have a fitted effect of over 35% in size
NS1 inh – inhibitors of influenza NS1 protein function; actives 0.4% (n = 270,000); Potency, µM (series often up to 46.1 µM), for the others: top-dose activity, positive = more growth; calls by dose curve; note: actives are rising curves; nearly all actives have a fitted effect of over 50% in size
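In this qHTS, NS1 from influenza A is expressed in budding yeast, where it slows growth. Cells are switched from glucose to 2% galactose medium (pH 6.0, -URA), treated with compound, and growth recovery is read at OD600.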
The depositor's hits bear a star; i = inactive; ? = inconclusive; / = not tested or not shown; [ ] = dose if it differs, or a comment. Unless noted, calls come from the whole dose curve; as a rule, active = well fitted inhibition curve with a large enough effect; inconclusive = small, poorly fitted or top-dose-only effect, or another doubt; inactive = no such curve, though single readings can be large or run the other way. Potency is the fitted concentration of half-maximal effect.

SMILES | Pf growth 48h | HCV inhibitor | VACV Venus inh | Pf growth 96h | Vaccinia mCherry | NS1 inh
Cc1ccc(NC(=O)Cc2n[nH]c(=S)n2C)cc1 | 14.6% | -5.4% | -9.4% | ? | -1.8% | /
O=C(CSc1ncn(-c2ccccc2)n1)Nc1nncs1 | 13.7% | 14.9% | / | 32.9%[1.15 µM] | / | -6.2%
O=C(c1ccco1)N1CCN(C(=O)c2ccc(-c3ccccc3Cl)o2)CC1 | ? | 22.4µM* | / | -17.0% | / | /
Cc1nc(-n2nc(C)c(CCC(C)C)c2C)sc1C(=O)Nc1cccc(Cl)c1C | / | / | -1.8% | / | 0.7% | /
CCN(CC)C(=O)c1ccc(N2C(=O)C3CC=C(Cl)CC3C2=O)cc1 (stereo not given) | 7.6% | 7.8% | 1.2% | -4.4% | -6.2% | -11.0%
CCOC(=O)N1CCN(C(=O)CCn2c(=S)[nH]c3ccsc3c2=O)CC1 | 18.8% | 19.4% | 2.4% | 9.28µM* | -7.2% | /
O=C(/C=C/Nc1ccc(F)c(F)c1)c1cccs1 | 240.9% | 5.4% | -15.7% | 10.4µM* | i | -21.4%
COc1cc2c(cc1OC)CN(c1ccc([N+](=O)[O-])cc1Cl)CC2 | ? | ? | -8.5% | ? | -24.6% | -9.6%
COc1ccc(S(=O)(=O)N2CCOC23CCN(S(=O)(=O)c2cc(C)ccc2C)CC3)cc1 | -0.3% | 15.6% | -18.1% | 1.8% | -20.2% | /
COc1cccc(OC)c1C(=O)NC(=S)Nc1ccc2c(c1)OCCO2 | 4.15µM* | -8.3% | -1.9% | ? | 8.5% | -6.2%
CC(C)(C)NC(=O)CN(C(=O)c1snc(C(=O)NC2CCCCC2)c1N)c1ccc(F)cc1 | 7.38µM* | -5.5% | -14.4% | ? | -8.8% | 16.6%
CC1=CC(C)(C)N(S(=O)(=O)c2ccc(F)cc2)c2ccccc21 | ? | 9.0% | ? | / | -13.4% | 19.3%
CC[C@@]1(C(=O)OC)N[C@H](CN(C)S(=O)(=O)c2ccc(OC(F)(F)F)cc2)[C@@H]2C(=O)N(C)C(=O)[C@@H]21 | / | -19.6% | -10.8% | / | -12.9% | /
COc1ccccc1CNC(=O)CCn1c(=O)[nH]c2ccsc2c1=O | 1.04µM* | -2.0% | / | ? | / | 2.0%
NC(N)=NS(=O)(=O)c1ccc(NC(=S)NC(=O)/C=C/c2ccc(F)cc2)cc1 | 10.5% | 4.5% | -14.3% | ? | -2.3% | 28.7%
CN(c1ccccc1)S(=O)(=O)c1ccc(C(=O)Nc2nnc(C3CC3)o2)cc1 | 11.7µM* | 10.6% | -9.2% | 5.22µM* | i | /
Cc1cc2cc(CNC(=O)c3cccc([N+](=O)[O-])c3)ccc2n1C | 19.7% | -23.3% | -13.9% | ? | -6.9% | 20.3%
CC(C)OCCCNc1nc2c(-c3ccccc3)nnn2c2ccccc12 | ? | 15.7%[8.37 µM] | / | ? | / | ?
COc1ccc(N2CC(C(=O)Nc3nccs3)CC2=O)cc1 (stereo not given) | 11.1% | 16.9% | / | -52.3% | / | -6.6%
O=S(=O)(C(=CNc1ccccc1)S(=O)(=O)c1ccccc1)c1ccccc1 | -7.1% | -2.7% | -10.0% | 10.4µM* | i | 6.1%
COCCn1c(=O)[nH]c(=O)c2cc(C(=O)c3cc(Cl)ccc3O)cnc21 | 9.28µM* | 1.78µM* | -4.0% | ? | -3.8% | /
CNC(=S)N/N=C(\C)c1ccc2c(c1)OCO2 | 23.6% | -14.5% | -5.0% | ? | -3.1% | /
Cc1ccc(SC(C)C(=O)N2CCN(c3ccccc3)CC2)cc1 (stereo not given) | 26.9% | 19.1% | 3.6% | 8.28µM* | -7.2% | -27.1%
CN=c1scc(-c2ccccc2F)n1/N=C/c1ccc(O)c(O)c1O | ? | -22.3% | -10.7% | -45.6% | i | /
Cc1cc(C(=O)Nc2cc(C(C)(C)C)on2)c(C)o1 | 123.3% | -17.1% | / | 103.9% | / | 3.4%
SMILES | Pf growth 48h | HCV inhibitor | VACV Venus inh | Pf growth 96h | Vaccinia mCherry | NS1 inh
CC(C)CC(=O)Nc1ccc(C(=O)NNC(=S)NC(=O)C2CCCCC2)cc1 | ? | ? | -12.8% | 0.0% | -12.2% | -0.1%
COc1cc(C(=S)N2CCOCC2)ccc1OC(=O)c1cc([N+](=O)[O-])c(C)c([N+](=O)[O-])c1 | -0.5% | -0.1% | -5.5% | 1.65µM* | i | 15.7%
COCCCNC(=O)c1ccc2c(=O)n(C3CCCC3)c(=S)[nH]c2c1 | 30.0% | -28.6% | / | ? | / | -1.4%
OCC[C@@H]1C[C@@H](O)[C@H](O)[C@]2(CCc3ccccc3O2)O1 | 22.6% | 10.6% | -5.6% | 44.0% | i | 4.4%
O=C(CN(c1ccc(Cl)cc1)S(=O)(=O)c1ccc(Cl)c([N+](=O)[O-])c1)NCCc1ccccc1 | ? | 11.2µM* | 3.4% | ? | -12.0% | 0.5%
COc1ccc(N2CCN(C(=O)CCC(=O)N3CCOc4ccc(Cl)cc43)CC2)cc1 | -9.5% | ? | ? | ? | 14.1µM* | -23.3%

Source: PubChem (National Center for Advancing Translational Sciences (NCATS))
